Consider 29 sequences from the supplement of paper PMC3545927.

This is one part of the list. The true hit rate is not given.

The target in this test is furin, P09958. Put plainly: furin cleavage Z-score vs untreated control; higher = more cleavage, active = 3.5 or more, inactive = 1 or less, 8 variable residues between constant flanks. The method, boiled down:
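Cleavage by purified furin was measured on 8-mer peptides fused to a cDNA oligonucleotide and held on magnetic beads by their N-terminus. Reactions (0.01 ml, 1:10 enzyme:substrate) ran 7.5, 15 or 30 min in 50 mM HEPES pH 7.5 with CaCl2 and NaCl. Released DNA was adapter-tagged by PCR and sequenced, with read counts giving abundance. Log counts versus furin-free reactions were lowess-adjusted and scaled by median absolute deviation to give the cleavage Z-score.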

furin, P09958, sequence (P09958 whole entry, the tested form may be a part): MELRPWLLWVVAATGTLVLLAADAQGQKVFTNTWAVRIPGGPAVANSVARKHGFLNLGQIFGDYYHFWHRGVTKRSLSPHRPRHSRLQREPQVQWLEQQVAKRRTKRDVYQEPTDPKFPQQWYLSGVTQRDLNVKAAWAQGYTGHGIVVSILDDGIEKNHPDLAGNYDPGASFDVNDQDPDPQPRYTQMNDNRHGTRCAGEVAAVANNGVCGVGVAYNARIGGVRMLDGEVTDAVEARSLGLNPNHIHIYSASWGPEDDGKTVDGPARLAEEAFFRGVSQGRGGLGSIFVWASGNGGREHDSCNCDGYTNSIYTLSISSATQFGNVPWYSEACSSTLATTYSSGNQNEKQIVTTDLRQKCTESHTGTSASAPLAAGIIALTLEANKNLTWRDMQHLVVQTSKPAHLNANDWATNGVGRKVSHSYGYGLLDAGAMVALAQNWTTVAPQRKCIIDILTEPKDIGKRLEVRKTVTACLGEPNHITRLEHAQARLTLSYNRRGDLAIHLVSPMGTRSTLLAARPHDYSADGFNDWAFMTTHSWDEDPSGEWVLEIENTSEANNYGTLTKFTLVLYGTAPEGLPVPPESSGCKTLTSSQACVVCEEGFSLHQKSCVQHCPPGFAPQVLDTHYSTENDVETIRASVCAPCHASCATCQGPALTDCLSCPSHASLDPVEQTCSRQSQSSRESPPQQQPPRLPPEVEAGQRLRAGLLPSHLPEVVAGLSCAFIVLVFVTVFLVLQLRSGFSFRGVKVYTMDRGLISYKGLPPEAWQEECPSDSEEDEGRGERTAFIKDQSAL

B1: HC1632 (peptide)
chain: CAKYLFNWAVAGNASASA
Turning to B1, the “furin cleavage Z-score” value was -0.0484 (inactive) (7.5 min), 0.619 (inactive) (15 min) and 0.965 (inactive) (30 min).

B2: HC1143 (peptide)
chain: CASSECTTPCAGNASASA
As for B2, the “furin cleavage Z-score” value was -0.401 (inactive) (7.5 min), 1.52 (15 min) and 0.461 (inactive) (30 min).

B3: HC1998 (peptide)
chain: CATVCCSMSYAGNASASA
For the sequence B3, the “furin cleavage Z-score” value reads like this: (7.5 min) 0.937 (inactive); (15 min) 0.131 (inactive); (30 min) 0.837 (inactive).

B4: HC1076 (peptide)
chain: CAGAGLAGAAAGNASASA
As for B4, the “furin cleavage Z-score” value was -0.496 (inactive) (7.5 min), -0.493 (inactive) (15 min) and -0.847 (inactive) (30 min).

B5: FS-97 (peptide)
chain: CATIKRLKRSAGNASASA
As for B5, the “furin cleavage Z-score” value was 11.2 (active) (7.5 min), 11.4 (active) (15 min) and 9.36 (active) (30 min).

B6: FS-218 (peptide)
chain: CAAVARLKRSAGNASASA
Turning to B6, the “furin cleavage Z-score” value runs as follows: (7.5 min) 12.9 (active); (15 min) 11 (active); (30 min) 9 (active).

B7: FS-2853 (peptide)
chain: CATIKRSVISAGNASASA
Take B7: the “furin cleavage Z-score” value (7.5 min) was 0.545 (inactive), the “furin cleavage Z-score” value (15 min) is 0.855 (inactive) and the “furin cleavage Z-score” value (30 min) is -1.24 (inactive).

B8: FS-30 (peptide)
chain: CAHHSPLKRSAGNASASA
As to B8, the “furin cleavage Z-score” value runs as follows: (7.5 min) -0.21 (inactive); (15 min) 0.983 (inactive); (30 min) 1.29.

B9: HC2331 (peptide)
chain: CAEDPCHRPSAGNASASA
Turning to B9, the “furin cleavage Z-score” value was -1.74 (inactive) (7.5 min), -0.655 (inactive) (15 min) and 0.261 (inactive) (30 min).

B10: HC1116 (peptide)
chain: CAGAVQWMNRAGNASASA
Turning to B10, the “furin cleavage Z-score” value (7.5 min) was 0.142 (inactive), the “furin cleavage Z-score” value (15 min) worked out at 1.71 and the “furin cleavage Z-score” value (30 min) was -0.148 (inactive).

B11: FS-810 (peptide)
chain: CAKLNRRSRKAGNASASA
Take B11: the “furin cleavage Z-score” value (7.5 min) was 4.08 (active), the “furin cleavage Z-score” value (15 min) was 6.18 (active) and the “furin cleavage Z-score” value (30 min) was 5.19 (active).

B12: FS-796 (peptide)
chain: CAHQRRKYRSAGNASASA
Regarding B12, the “furin cleavage Z-score” value was 4.89 (active) (7.5 min), 5.12 (active) (15 min) and 6.05 (active) (30 min).

B13: FS-1132 (peptide)
chain: CAKLNRKYRSAGNASASA
With B13, the “furin cleavage Z-score” value reads like this: (7.5 min) 9.69 (active); (15 min) 8.1 (active); (30 min) 6.59 (active).

B14: HC1489 (peptide)
chain: CAEAIYQCCDAGNASASA
As to B14, the “furin cleavage Z-score” value was 1.16 (7.5 min), 0.588 (inactive) (15 min) and 0.702 (inactive) (30 min).

B15: HC473 (peptide)
chain: CATIFKIRMYAGNASASA
As to B15, the “furin cleavage Z-score” value reads like this: (7.5 min) -0.151 (inactive); (15 min) 0.348 (inactive); (30 min) -1.46 (inactive).

B16: FS-1657 (peptide)
chain: CASLCRYRRVAGNASASA
For B16, the “furin cleavage Z-score” value is 7.05 (active) (7.5 min), 6.79 (active) (15 min) and 8.55 (active) (30 min).

B17: FS-242 (peptide)
chain: CAGKFRYRRVAGNASASA
In the case of B17, the “furin cleavage Z-score” value is 9.76 (active) (7.5 min), 11.9 (active) (15 min) and 8.82 (active) (30 min).

B18: HC1055 (peptide)
chain: CASLMAFTAAAGNASASA
As for B18, the “furin cleavage Z-score” value (7.5 min) was -0.632 (inactive), the “furin cleavage Z-score” value (15 min) was -0.242 (inactive) and the “furin cleavage Z-score” value (30 min) is -1.13 (inactive).

B19: HC1407 (peptide)
chain: CAAAASKVKAAGNASASA
As to B19, the “furin cleavage Z-score” value runs as follows: (7.5 min) 0.991 (inactive); (15 min) -0.764 (inactive); (30 min) -0.995 (inactive).

B20: FS-2649 (peptide)
chain: CARARRQDVKAGNASASA
For the sequence B20, the “furin cleavage Z-score” value by setting is: (7.5 min) 0.761 (inactive); (15 min) 0.529 (inactive); (30 min) 2.07.

B21: HC1109 (peptide)
chain: CAVCAAILRRAGNASASA
Take B21: the “furin cleavage Z-score” value is -1.76 (inactive) (7.5 min), -0.361 (inactive) (15 min) and 0.614 (inactive) (30 min).

B22: FS-3149 (peptide)
chain: CARARRAVQKAGNASASA
B22: the “furin cleavage Z-score” value runs as follows: (7.5 min) 1.2; (15 min) 0.71 (inactive); (30 min) 1.68.

B23: FS-1687 (peptide)
chain: CARCRRALRRAGNASASA
On to B23, for which the “furin cleavage Z-score” value reads like this: (7.5 min) 3.87 (active); (15 min) 3.85 (active); (30 min) 7.16 (active).

B24: FS-2252 (peptide)
chain: CARARRAVDKAGNASASA
As for B24, the “furin cleavage Z-score” value (7.5 min) is 6.76 (active), the “furin cleavage Z-score” value (15 min) is 6.96 (active) and the “furin cleavage Z-score” value (30 min) was 6.15 (active).

B25: FS-2897 (peptide)
chain: CARCIRAFCRAGNASASA
Consider B25, for which the “furin cleavage Z-score” value was -0.211 (inactive) (7.5 min), 0.945 (inactive) (15 min) and 0.335 (inactive) (30 min).

B26: FS-1685 (peptide)
chain: CARARRVLEAAGNASASA
As to B26, the “furin cleavage Z-score” value by setting is: (7.5 min) -0.496 (inactive); (15 min) -0.739 (inactive); (30 min) -0.66 (inactive).

B27: FS-2890 (peptide)
chain: CARARRVTDAAGNASASA
Regarding B27, the “furin cleavage Z-score” value reads like this: (7.5 min) -1.51 (inactive); (15 min) -0.986 (inactive); (30 min) -0.304 (inactive).

B28: FS-3148 (peptide)
chain: CARARRAIAAAGNASASA
B28: the “furin cleavage Z-score” value was 5.95 (active) (7.5 min), 5.73 (active) (15 min) and 4.12 (active) (30 min).

B29: FS-2130 (peptide)
chain: CARARRALRRAGNASASA
As for B29, the “furin cleavage Z-score” value (7.5 min) was 3.99 (active), the “furin cleavage Z-score” value (15 min) is 4.89 (active) and the “furin cleavage Z-score” value (30 min) was 7.04 (active).
